Results on six compounds are retold here after PubChem BioAssay.

Calls of active or inactive are those of the source.

Test [1] deals with Human papillomavirus type 1a protein E7 (residues 44-93). Briefly: small molecules binding HPV E7 44-93 – biochemical, small-molecule microarray, residues 44-93, 635 nm fluorescence, primary screen (AID 1108).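 Further: E7 fragment applied at 1 µg/mL in TBST for 1 h at 4 C; score combines spot fluorescence with its signal to noise ratio.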 The following applies: fluorescence 635 nm, higher = more signal.
The nature of test [2]: hepatitis C replication reporter changes, two-sided – Huh7 cells, luciferase reporter, HCV replication inhibitor project, primary screen (AID 1109).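 Further: huh7 hepatoma cells harbouring a luciferase neomycin HCV replicon reporter; luciferase luminescence as measure of HCV replicon replication; test concentration not given here.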 Conditions: Huh7 HCV replicon luciferase reporter, 48 h; higher = more signal. For orientation: In a reporter assay the amount or activity of a reporter protein is the signal.
The target in test [3] is Left-right determination factor 2 (Homo sapiens) (UniProt O00292). Briefly: small molecules binding LEFTY2 protein – biochemical, small-molecule microarray, 635 nm fluorescence scan, primary screen (AID 1110). The following applies: higher = more signal.
Left-right determination factor 2 (Homo sapiens), sequence (O00292 whole entry, looked up): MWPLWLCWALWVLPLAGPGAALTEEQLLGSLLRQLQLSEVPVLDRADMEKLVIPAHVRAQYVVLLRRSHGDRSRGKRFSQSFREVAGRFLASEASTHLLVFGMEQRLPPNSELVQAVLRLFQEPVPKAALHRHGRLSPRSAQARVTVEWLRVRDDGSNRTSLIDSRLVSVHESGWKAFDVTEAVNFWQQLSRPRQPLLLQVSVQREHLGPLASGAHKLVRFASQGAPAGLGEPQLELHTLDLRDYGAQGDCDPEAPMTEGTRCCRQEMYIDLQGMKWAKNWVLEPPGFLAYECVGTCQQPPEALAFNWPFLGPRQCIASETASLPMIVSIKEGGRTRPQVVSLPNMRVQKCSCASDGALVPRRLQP
Test [4] addresses Calmodulin-1 (Homo sapiens) (UniProt P0DP23). Description: small molecules binding calmodulin-1 with EGTA – biochemical, small-molecule microarray, Cy5-labelled CALM1, profiling panel (AID 1111).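 Further: labelled calmodulin applied in Tris saline Tween buffer holding calcium plus EGTA and DTT.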 Conditions: Cy5-CALM1 binding fluorescence, higher = more signal.
Test [5] shares this target. Briefly: small molecules binding Ca-loaded calmodulin-1 – biochemical, small-molecule microarray, Cy5-labelled CALM1, plus calcium, artefact control for SMM control-protein annotation, profiling panel (AID 1112).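 Further: score merges spot fluorescence with signal to noise from triplicate slides.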 The following applies: Cy5-CALM1 binding fluorescence, higher = more signal.
Test [6] is described as follows: probe aWnt5a binding to arrayed compounds – biochemical, biotinylated probe, 635/667 nm fluorescence, primary screen (AID 1113).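 Further: score merges 667 nm fluorescence intensity with signal-to-noise per printed feature.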 Conditions: small-molecule microarray, higher = more signal.
A short description of test [7]: probe aShh binding to arrayed compounds – biochemical, biotinylated probe, 635/667 nm fluorescence, primary screen (AID 1114).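 Further: probe is biotin-labelled aShh protein from a stem cell growth factor screen; measures binding of labelled protein to compounds printed on the slide; score merges feature fluorescence at 667 nm with signal-to-noise.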 The following applies: small-molecule microarray, higher = more signal.
Test [8] in a line: probe aNog binding to arrayed compounds – biochemical, biotinylated probe, 635/667 nm fluorescence, primary screen (AID 1115).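 Further: probe is biotinylated aNog protein used at 0.15 µg/mL for 1 h at 4 C; z-score combines 667 nm fluorescence of each spot with its signal to noise.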 The following applies: small-molecule microarray, higher = more signal.
For test [9], the target named is Torsin-1A-interacting protein 1 (Homo sapiens) (UniProt Q5JTV8). Description: compound microarray binding of lysate hLAP1 – cell lysate, small-molecule microarray, COS7 lysate, 635/667 nm fluorescence, primary screen (AID 1116). Conditions: 635 nm fluorescence, higher = more signal.
Torsin-1A-interacting protein 1 (Homo sapiens), sequence (Q5JTV8 whole entry, looked up): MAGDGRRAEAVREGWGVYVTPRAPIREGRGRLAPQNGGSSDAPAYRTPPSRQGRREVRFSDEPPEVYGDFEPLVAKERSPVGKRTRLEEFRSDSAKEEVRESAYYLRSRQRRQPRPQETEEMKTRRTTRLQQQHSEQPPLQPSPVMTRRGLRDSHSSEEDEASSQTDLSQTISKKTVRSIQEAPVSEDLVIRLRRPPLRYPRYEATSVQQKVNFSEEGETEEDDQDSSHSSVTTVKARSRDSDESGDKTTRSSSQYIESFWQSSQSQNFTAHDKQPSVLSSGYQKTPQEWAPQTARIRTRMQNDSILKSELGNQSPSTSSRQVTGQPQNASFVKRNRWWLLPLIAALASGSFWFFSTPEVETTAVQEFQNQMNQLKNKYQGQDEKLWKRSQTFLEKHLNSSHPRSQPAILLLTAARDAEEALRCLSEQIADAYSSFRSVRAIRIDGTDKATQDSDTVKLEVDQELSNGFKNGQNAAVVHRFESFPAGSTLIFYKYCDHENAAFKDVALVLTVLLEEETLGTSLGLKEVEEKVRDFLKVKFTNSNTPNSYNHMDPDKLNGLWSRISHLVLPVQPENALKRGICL
In test [10] the target is Alpha-bungarotoxin (Bungarus multicinctus) (UniProt P60615). Description: compounds binding labelled alpha-BTX control protein – biochemical, small-molecule microarray, Alexa647 label, 635/667 nm fluorescence, artefact control for SMM control protein annotation, profiling panel (AID 1117). The following applies: alpha-BTX-A647 binding fluorescence, higher = more signal.
Alpha-bungarotoxin (Bungarus multicinctus), sequence (P60615 whole entry, looked up): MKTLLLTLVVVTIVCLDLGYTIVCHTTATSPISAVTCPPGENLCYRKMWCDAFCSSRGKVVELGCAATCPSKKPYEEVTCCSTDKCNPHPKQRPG
A further test has as its target Albumin (Bos taurus) (UniProt P02769). Briefly: compounds binding labelled BSA control protein – biochemical, small-molecule microarray, Alexa647 label, 635/667 nm fluorescence, artefact control for SMM control protein annotation, profiling panel (AID 1118).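 Further: score merges 667 nm emission intensity and signal-to-noise per printed compound spot.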 Conditions: BSA-A647 binding, fluorescence 635 nm, higher = more signal.
A short description of test [11]: probe aXIP binding to arrayed compounds – biochemical, NeuroSMM set, 635/667 nm fluorescence, primary screen (AID 1119).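 Further: probe is the protein aXip251-270 applied at 1 µg/mL to compound-printed slides; binding of probe to printed compounds measured as 667 nm fluorescence plus signal to noise.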 The following applies: small-molecule microarray, higher = more signal, called active from +8 up or from −8 down.
Test [12] in a line: probe aNOTCH3 binding on compound microarray – biochemical, small-molecule microarray, 635/667 nm fluorescence, primary screen (AID 1120).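 Further: probe is a biotin-tagged antibody raised against NOTCH3 rather than NOTCH3 protein; score merges spot fluorescence near 667 nm with spot signal to noise.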 The following applies: higher = more signal.
Test [13] can be described thus: probe aNOTCH2 binding on compound microarray – biochemical, small-molecule microarray, 635/667 nm fluorescence, primary screen (AID 1121).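 Further: score merges feature fluorescence read at 667 nm with its signal to noise.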 Conditions: higher = more signal.
Test [14] addresses Carbonic anhydrase 2 (Homo sapiens) (UniProt P00918). Description: compounds binding carbonic anhydrase 2 – biochemical, small-molecule microarray, Alexa647-labelled CAII, profiling panel (AID 1122). Conditions: CAII-A647 binding fluorescence, higher = more signal.
Test [15] is described as follows: COS7 lysate on small-molecule microarray, probe aHis, 635 nm (AID 1123).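 Further: z-score combines 667nm fluorescence intensity with signal-to-noise per printed compound spot.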 The following applies: COS7 cell lysate, fluorescence, higher = more signal.
The nature of test [16]: probe aLAP1 signal on lysate-treated microarray – cell lysate, small-molecule microarray, COS7 lysate, primary screen (AID 1124).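 Further: lysate comes from COS7 cells expressing LAP1 and is applied at 0.3 µg/mL; score merges spot fluorescence near 667 nm with signal-to-noise over triplicate slides.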 The following applies: probe aLAP1, fluorescence, higher = more signal.
The next test concerns Sam68 (KHDRBS1). Description: compounds binding KHDRBS1 protein – biochemical, small-molecule microarray, 635 nm fluorescence, primary screen (AID 1125).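 Further: score merges 667 nm channel intensity with signal to noise over triplicate slides.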 The following applies: higher = more signal.
For test [17], the system named is Chordin-like protein 2 (CHRDL2). Briefly: compounds binding chordin-like 2 – biochemical, small-molecule microarray, 635 nm fluorescence, primary screen (AID 1126).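 Further: printed compound slides probed with Chrdl2 protein at 4 µg/mL for 1 h at 4 C; score merges 667 nm emission intensity with signal to noise over three replicate slides.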 The following applies: fluorescence 635 nm, higher = more signal.
Test [18] concerns the target Concanavalin-A (Canavalia ensiformis) (UniProt P02866). Briefly: compounds binding concanavalin A lectin – biochemical, small-molecule microarray, Alexa647 label, 635 nm, artefact control for SMM control protein annotation, primary screen (AID 1127).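 Further: z combines 667 nm emission intensity with signal-to-noise across three replicate slides.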 Conditions: ConA-A647 binding fluorescence, higher = more signal.

Albumin (Bos taurus), sequence (P02769 whole entry, looked up): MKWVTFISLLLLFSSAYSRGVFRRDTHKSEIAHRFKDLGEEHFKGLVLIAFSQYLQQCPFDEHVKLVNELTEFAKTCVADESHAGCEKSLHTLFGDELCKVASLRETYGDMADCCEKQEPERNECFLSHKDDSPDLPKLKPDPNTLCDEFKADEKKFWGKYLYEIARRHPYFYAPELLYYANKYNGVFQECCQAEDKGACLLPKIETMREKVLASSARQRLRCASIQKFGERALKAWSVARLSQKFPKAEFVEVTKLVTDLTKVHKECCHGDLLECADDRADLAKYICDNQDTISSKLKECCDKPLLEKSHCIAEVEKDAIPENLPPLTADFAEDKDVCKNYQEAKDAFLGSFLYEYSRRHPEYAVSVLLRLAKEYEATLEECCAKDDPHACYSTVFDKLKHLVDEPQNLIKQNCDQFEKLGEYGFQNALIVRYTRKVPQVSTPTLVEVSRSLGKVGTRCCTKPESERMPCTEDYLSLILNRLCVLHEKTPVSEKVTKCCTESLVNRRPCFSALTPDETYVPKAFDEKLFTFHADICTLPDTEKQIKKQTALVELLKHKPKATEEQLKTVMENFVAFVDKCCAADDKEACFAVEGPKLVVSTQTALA
Concanavalin-A (Canavalia ensiformis), sequence (P02866 whole entry, looked up): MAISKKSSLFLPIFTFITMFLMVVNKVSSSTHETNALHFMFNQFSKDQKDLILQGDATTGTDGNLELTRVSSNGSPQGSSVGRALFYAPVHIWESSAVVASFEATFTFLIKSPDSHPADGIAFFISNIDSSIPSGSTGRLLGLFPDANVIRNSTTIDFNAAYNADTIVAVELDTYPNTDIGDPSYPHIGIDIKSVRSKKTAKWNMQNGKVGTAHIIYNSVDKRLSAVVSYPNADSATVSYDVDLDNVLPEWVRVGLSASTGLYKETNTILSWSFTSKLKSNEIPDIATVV

On to `CC(CCN1CCCc2nc(C)c(C)cc21)=NO[C@H](C)c1cn([C@@H]2COC[C@H]2O)nn1`, for which the composite z-score in test [1] is 0.839; in [3] it was 0.831; in [4], -0.253; in test [5], -0.718; in [6], -0.0478; in test [7], 0.0611. The composite z-score in test [8] is -0.158; in test [9], 0.695; in test [10], 0.102; with Albumin (Bos taurus), -0.392; in [12], 0.106; in [13] it was -0.0741. The composite z-score in test [14] is 0.25; in test [15] it was -0.205; in test [16] it was 0.58; in the test with Sam68 (KHDRBS1) it was 1.32; in test [17], 0.854; in test [18], 0.351. Moreover, the z-score in test [2] is 0.0504. The composite Z-score in test [11] is 0.37 (inactive).
With `CC(CCC(=O)OC[C@H]1O[C@H](C#Cc2ccccc2)C=C[C@@H]1Oc1ccc(C)cc1)=NOC(C)CN1CCCc2nc(C)c(C)cc21` (stereo not given in full), the composite z-score in [1] is 1.21; in test [3] it was 0.447; in test [4], 0.687; in test [5], -0.0954; in test [6], -0.0944; in [7], -0.0146. Further, the composite z-score was 0.125 in test [8]; 0.132 in test [9]; 0.898 in test [10]; 0.412 with Albumin (Bos taurus); -0.0647 in [12]; -0.0793 in test [13]. Moreover, the composite z-score in test [14] is -0.0994; in test [15], 1.12; in [16], -0.114; with Sam68 (KHDRBS1) it was 1.14; in test [17] it was 0.281; in [18] it was 0.924. Also, the z-score in test [2] was -0.456. The composite Z-score in test [11] is -0.266 (inactive).
Regarding `CCC1=NOC(CCC2CC(OC(=O)NCc3cccc4c3OCO4)CC3(CCCC(COC(=O)NCCc4ccc(Cl)cc4)O3)O2)C1` (stereo not given), the composite z-score in test [1] is 0.916; in [3] it was 0.304; in test [4], -0.257; in test [5] it was -0.532; in [6] it was -0.142; in [7], -0.16. For the same compound, the composite z-score was -0.402 in [8]; -0.342 in test [9]; -0.148 in test [10]; 0.585 in the test with Albumin (Bos taurus); -0.0647 in test [12]; -0.0651 in [13]. Also, the composite z-score in test [14] was 0.228; in test [15] it was 0.599; in test [16], -0.29; in the test with Sam68 (KHDRBS1), 0.712; in test [17], -0.0546; in test [18], 0.0985. The same compound came in with a z-score in [2] of -0.0374. Also, in [11], the composite Z-score was -0.0197 (inactive).
`C[C@]12CCC3c4ccc(OCC5CO5)cc4CCC3C1CC[C@@H]2O` (stereo not given in full): the composite z-score in [1] was 0.629; in test [3] it was 0.242; in test [4], 0.964; in [5], 0.285; in test [6] it was -0.0346; in test [7], 0.0062. Also, the composite z-score in [8] was 0.316; in test [9], 0.542; in test [10] it was 1.59; with Albumin (Bos taurus), 0.754; in test [12] it was -0.0932; in [13], 0.0365. In addition, the composite z-score amounted to 0.646 in test [14]; 0.528 in test [15]; 0.414 in [16]; 0.759 with Sam68 (KHDRBS1); 0.118 in [17]; 0.961 in [18]. The compound also gave a z-score in test [2] of -2.71. In addition, the composite Z-score in test [11] is 0.257 (inactive).
For the compound `CO[C@@H](C(C)C)[C@@H](C)C1OC(=O)CC1O` (stereo not given in full), the composite z-score was -0.175 in test [1]; 0.0752 in test [3]; -0.32 in test [4]; 0.192 in [5]; -0.232 in test [6]; -0.171 in test [7]. In addition, the composite z-score was -0.478 in [8]; -0.214 in test [9]; -0.427 in test [10]; -0.145 with Albumin (Bos taurus); -0.159 in [12]; -0.166 in test [13]. Moreover, the composite z-score was -0.169 in [14]; -0.18 in test [15]; -0.542 in [16]; -0.22 in the test on Sam68 (KHDRBS1); -0.598 in [17]; -0.347 in test [18]. The compound also yielded a z-score in [2] of 0.975. The composite Z-score in test [11] is 0.0923 (inactive).
Turning to `CC(=O)OC[C@H]1O[C@H](C#CCCc2ccccc2)C=C[C@@H]1OC(C)=O`, the composite z-score in test [1] is -0.515; in test [3], 0.751; in test [4], -0.288; in [5], -0.715; in test [6], -0.0721; in [7], 0.0204. Further, the composite z-score in test [8] is 0.0658; in test [9], 0.128; in [10], 1.53; with Albumin (Bos taurus), 0.829; in test [12], 0.106; in test [13], -0.0727. Also, the composite z-score is 0.376 in [14]; 2.2 in test [15]; -0.332 in test [16]; 0.179 in the test with Sam68 (KHDRBS1); 0.697 in test [17]; 0.127 in test [18]. Moreover, the z-score in test [2] is -1.12. Also, the composite Z-score in [11] is -0.399 (inactive).
